# Data reported in PubChem BioAssay (NCI).
# This is part of a sample that, as a whole, favours compounds with a hit. Of some 79,000 tested, about 15% had one in any assay. Unmarked numbers belong to inactive results. The source made the active and inactive calls. No stated cut-off is given here; in the data, active means growth inhibition above about 70%; inactive means the rest.
# Assays:
# [1] = NCI Yeast Anticancer Drug Screen. Data for the rad52 strain (AID 147);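 further: 0% = growth of vehicle-treated control cultures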; details: S. cerevisiae rad52 mutant growth inhibition, stronger effect = higher value
# Outline: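 Growth of repair-deficient yeast cells was compared between compound-treated and vehicle-treated cultures to give percent inhibition.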
# [2] = NCI Yeast Anticancer Drug Screen. Data for the wt1 strain (AID 149);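 further: 0% = growth of vehicle-treated wt1 cultures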; details: S. cerevisiae wt1 strain (SPY 50644) growth inhibition, stronger effect = higher value
# Outline: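 Yeast wt1 strain exposed to compounds; growth inhibition measured relative to vehicle-treated controls.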
# [3] = NCI Yeast Anticancer Drug Screen. Data for the rad50EPP+ strain (AID 151);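 further: 0% = growth of vehicle-treated control cultures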; details: S. cerevisiae rad50 mutant strain, stronger effect = higher value
# Outline: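 Measured: growth inhibition of rad50EPP+ yeast. Reference: vehicle-treated controls. Screen uses strains with defined genetic alterations in DNA damage repair or cell cycle control.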
# [4] = NCI Yeast Anticancer Drug Screen. Data for the mgt1 strain (AID 153); details: S. cerevisiae mgt1 mutant growth inhibition, stronger effect = higher value
# Outline: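 Compounds were applied to mgt1 mutant yeast, and growth was then compared against vehicle-treated control cultures to give percent inhibition.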
# [5] = NCI Yeast Anticancer Drug Screen. Data for the rad50 strain (AID 155);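 further: 0% = growth of vehicle-only cultures of the same strain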; details: S. cerevisiae rad50 strain growth inhibition, stronger effect = higher value
# Outline: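 Yeast carrying a defined DNA repair defect were exposed to test compounds, and growth was compared with vehicle-treated controls to give percent inhibition.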
# [6] = NCI Yeast Anticancer Drug Screen. Data for the mec2-1 strain (AID 157); details: S. cerevisiae mec2-1 strain, stronger effect = higher value
# Outline: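 Compounds were applied to mec2-1 yeast cells. Their growth was then compared with that of vehicle-treated cultures to give growth inhibition.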
# [7] = NCI Yeast Anticancer Drug Screen. Data for the rad14 strain (AID 159);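 further: 0% = growth of vehicle-treated control cultures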; details: S. cerevisiae rad14 strain growth inhibition, stronger effect = higher value
# Outline: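 Yeast cells carrying a defined DNA-repair defect were exposed to compounds, and growth inhibition was calculated relative to vehicle-treated control cultures.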
# [8] = NCI Yeast Anticancer Drug Screen. Data for the sgs1 mgt1 strain (AID 161);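 further: 0% = growth of cultures given vehicle only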; details: S. cerevisiae sgs1 mgt1 strain, stronger effect = higher value
# Outline: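 This yeast growth screen uses a strain with defined DNA-repair lesions; compound-treated growth is compared with vehicle-treated growth.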
# [9] = NCI Yeast Anticancer Drug Screen. Data for the CLN2oe strain (AID 163);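 further: 0% = growth of vehicle-only control cultures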; details: S. cerevisiae CLN2oe strain, stronger effect = higher value
# Outline: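 Cells of an engineered yeast line with disturbed cell-cycle regulation are treated with compound. Inhibition of growth is then calculated relative to the vehicle-treated reference.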
# [10] = NCI Yeast Anticancer Drug Screen. Data for the cln2 rad14 strain (AID 165);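 further: 0% = growth equal to vehicle treated cultures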; details: S. cerevisiae cln2 rad14 strain, stronger effect = higher value
# Outline: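 Strain: cln2 rad14 yeast, altered in cell cycle control and DNA damage repair. Read-out: growth inhibition vs vehicle.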
# [11] = NCI Yeast Anticancer Drug Screen. Data for the bub3 strain (AID 167); details: S. cerevisiae bub3 mutant strain, stronger effect = higher value
# Outline: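 Compounds were applied to a genetically altered yeast strain carrying a cell-cycle control defect. Growth inhibition was scored against vehicle-treated controls.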
# [12] = NCI Yeast Anticancer Drug Screen. Data for the wt2 strain (AID 169);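 further: 0% = growth of vehicle-treated yeast cultures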; details: S. cerevisiae wt2 strain growth inhibition, stronger effect = higher value
# Outline: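 Growth of compound-treated yeast is measured and expressed as inhibition relative to vehicle-only controls.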
# [13] = NCI Yeast Anticancer Drug Screen. Data for the mlh1 strain (AID 171);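 further: 0% = growth of vehicle-treated control cultures of the same strain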; details: S. cerevisiae mlh1 strain growth inhibition, stronger effect = higher value
# Outline: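 Test agents were incubated with yeast bearing a defined DNA damage repair or cell cycle control alteration; values are growth inhibition normalised to vehicle-treated cultures.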
# [14] = NCI Yeast Anticancer Drug Screen. Data for the sgs1 strain (AID 173);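 further: 0% = growth of vehicle-only control cultures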; details: S. cerevisiae sgs1 mutant, stronger effect = higher value
# Outline: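 Strain with an altered DNA repair or cell cycle pathway exposed to compound. Growth then measured. Value = inhibition versus vehicle control.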
# [15] = NCI Yeast Anticancer Drug Screen. Data for the mlh1 rad18 strain (AID 175); details: S. cerevisiae mlh1 rad18 strain growth inhibition, stronger effect = higher value
# Outline: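 A repair-deficient yeast strain is exposed to test compound, and growth is scored relative to vehicle-treated controls.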
# [16] = NCI Yeast Anticancer Drug Screen. Data for the rad18 strain (AID 177); details: S. cerevisiae rad18 mutant growth inhibition, stronger effect = higher value
# Outline: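 DNA-repair-defective yeast; compound treatment; growth inhibition scored against vehicle.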
# [17] = at 5.0 µM (retest, dose inferred, filed as 0.5)
# [18] = at 50.0 µM (retest, dose inferred, filed as 5.0)
structure (smiles),measurement,setting,value
Oc1ccc(-c2nc(-c3ccc(F)cc3)c(-c3ccc4ccccc4n3)[nH]2)cc1,growth inhibition,[1]; at 1.2 µM,-48%
same,growth inhibition,[1]; at 3.7 µM,-41%
same,growth inhibition,[1]; at 11.0 µM,85% (active)
same,growth inhibition,[1]; at 33.0 µM,96% (active)
same,growth inhibition,[1]; at 100.0 µM,88% (active)
same,growth inhibition,[2]; at 1.2 µM,-60%
same,growth inhibition,[2]; at 3.7 µM,-54%
same,growth inhibition,[2]; at 11.0 µM,64%
same,growth inhibition,[2]; at 33.0 µM,18%
same,growth inhibition,[2]; at 100.0 µM,94% (active)
same,growth inhibition,[3]; at 1.2 µM,-43%
same,growth inhibition,[3]; at 3.7 µM,-37%
same,growth inhibition,[3]; at 11.0 µM,-26%
same,growth inhibition,[3]; at 33.0 µM,-16%
same,growth inhibition,[3]; at 100.0 µM,-18%
same,growth inhibition,[4]; at 1.2 µM,-28%
same,growth inhibition,[4]; at 3.7 µM,-31%
same,growth inhibition,[4]; at 11.0 µM,81% (active)
same,growth inhibition,[4]; at 33.0 µM,97% (active)
same,growth inhibition,[4]; at 100.0 µM,92% (active)
same,growth inhibition,[5]; at 1.2 µM,-31%
same,growth inhibition,[5]; at 3.7 µM,-44%
same,growth inhibition,[5]; [17],19%
same,growth inhibition,[5]; at 11.0 µM,76% (active)
same,growth inhibition,[5]; at 33.0 µM,97% (active)
same,growth inhibition,[5]; [18],54%
same,growth inhibition,[5]; at 50.0 µM,90.5% (active)
same,growth inhibition,[5]; at 100.0 µM,94% (active)
same,growth inhibition,[6]; at 1.2 µM,-40%
same,growth inhibition,[6]; at 3.7 µM,-27%
same,growth inhibition,[6]; [17],16%
same,growth inhibition,[6]; at 11.0 µM,69%
same,growth inhibition,[6]; at 33.0 µM,98% (active)
same,growth inhibition,[6]; [18],63%
same,growth inhibition,[6]; at 50.0 µM,93% (active)
same,growth inhibition,[6]; at 100.0 µM,96% (active)
same,growth inhibition,[7]; at 1.2 µM,-51%
same,growth inhibition,[7]; at 3.7 µM,-49%
same,growth inhibition,[7]; at 11.0 µM,-6%
same,growth inhibition,[7]; at 33.0 µM,94% (active)
same,growth inhibition,[7]; at 100.0 µM,91% (active)
same,growth inhibition,[8]; [17],0%
same,growth inhibition,[8]; [18],-41%
same,growth inhibition,[8]; at 50.0 µM,92.2% (active)
same,growth inhibition,[9]; at 1.2 µM,-5%
same,growth inhibition,[9]; at 3.7 µM,-8%
same,growth inhibition,[9]; at 11.0 µM,93% (active)
same,growth inhibition,[9]; at 33.0 µM,98% (active)
same,growth inhibition,[9]; at 100.0 µM,94% (active)
same,growth inhibition,[10]; [17],13%
same,growth inhibition,[10]; [18],-33%
same,growth inhibition,[10]; at 50.0 µM,90.6% (active)
same,growth inhibition,[11]; at 1.2 µM,-32%
same,growth inhibition,[11]; at 3.7 µM,-20%
same,growth inhibition,[11]; [17],5%
same,growth inhibition,[11]; at 11.0 µM,96% (active)
same,growth inhibition,[11]; at 33.0 µM,98% (active)
same,growth inhibition,[11]; [18],-31%
same,growth inhibition,[11]; at 50.0 µM,91.8% (active)
same,growth inhibition,[11]; at 100.0 µM,90% (active)
same,growth inhibition,[12]; at 1.2 µM,-56%
same,growth inhibition,[12]; at 3.7 µM,-40%
same,growth inhibition,[12]; at 11.0 µM,96% (active)
same,growth inhibition,[12]; at 33.0 µM,96% (active)
same,growth inhibition,[12]; at 100.0 µM,93% (active)
same,growth inhibition,[13]; at 1.2 µM,-44%
same,growth inhibition,[13]; at 3.7 µM,-37%
same,growth inhibition,[13]; at 11.0 µM,36%
same,growth inhibition,[13]; at 33.0 µM,98% (active)
same,growth inhibition,[13]; at 100.0 µM,94% (active)
same,growth inhibition,[14]; at 1.2 µM,-34%
same,growth inhibition,[14]; at 3.7 µM,-38%
same,growth inhibition,[14]; at 11.0 µM,97% (active)
same,growth inhibition,[14]; at 33.0 µM,98% (active)
same,growth inhibition,[14]; at 100.0 µM,90% (active)
same,growth inhibition,[15]; [17],27%
same,growth inhibition,[15]; [18],70% (active)
same,growth inhibition,[15]; at 50.0 µM,85.8% (active)
same,growth inhibition,[16]; at 1.2 µM,-28%
same,growth inhibition,[16]; at 3.7 µM,-36%
same,growth inhibition,[16]; at 11.0 µM,96% (active)
same,growth inhibition,[16]; at 33.0 µM,97% (active)
same,growth inhibition,[16]; at 100.0 µM,94% (active)
